Only some compounds are listed: those with a hit (about 1.9% of all), similar ones and a draw of the others.
PriA SSB inh: inhibitors of Klebsiella pneumoniae PriA binding to SSB C-terminal tail, primary screen, biochemical, AlphaScreen. AlphaScreen SSBct-PriA binding, biotinylated peptide. AID 1272365, 2023. hit rate 0.6% among 430,000. PriA–SSB C-terminal tail interaction (Klebsiella pneumoniae). inhibition, % at 33 µM; in the data active = inhibition mostly above about 37%, no sharp cut-off; inactive = mostly below about 20%
RecA splice inh: Mtb RecA intein splicing inhibitors, primary screen, biochemical, fluorescence, HTS. Protein RecA (Mycobacterium tuberculosis (strain ATCC 25618 / H37Rv)), P9WHJ3. cell-free RecA intein splicing. inhibition, % (concentration not given with the values). hit rate 0.75% among 290,000; in the data active = inhibition above about 30%; inconclusive = no clear call, values can overlap the other calls
PrP 5UTR inh: inhibition of PrP 5' UTR reporter expression; cell-based PrP 5' UTR mRNA reporter, plate reader; inhibition, % (concentration not given with the values); hit rate 0.35% among 340,000; in the data active = inhibition above about 52%
BJeLR viability: MLPCN primary cell-based screen for lethality selective to Ras in HRASV12 cells. BJeLR (HRASV12) viability, CellTiter-Glo ATP luminescence, 48 h. inhibition, % (test concentration not listed). hit rate 0.17% among 300,000. AID 1554, 2009; in the data active = inhibition above about 50%; inconclusive = no clear call, values can overlap the other calls
PfHsp40 rescue: rescue of yeast from PfHsp40 toxicity, primary screen, S. cerevisiae, ATP luminescence | S. cerevisiae expressing PfHsp40, growth rescue | growth rescue, % at 12.5 µM | hit rate 0.68% among 340,000; in the data active = growth rescue above about 28%, passing the limit was not always enough; inconclusive = no clear call, values can overlap the other calls;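 also: yeast W303a lacking pdr1 and pdr3 grown in galactose medium; growth measured after three days at 30 °C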
PrPC TRFRET: inhibitors of human cell surface prion protein PrPC, primary screen, cell-based, TR-FRET | Major prion protein (Homo sapiens), P04156 | TR-FRET read-out | inhibition, % at 13.8 µM | hit rate 0.43% among 370,000 | AID 720596, 2013; in the data active = inhibition above about 24%
Hits are given with their value; ! = a repeat was not active.

Results for Cc1cc2cc(CNC(=O)Nc3ccccc3)ccc2[nH]1 ?
PriA SSB inh: 44!; RecA splice inh: inactive; PrP 5UTR inh: inactive; BJeLR viability: inactive; PfHsp40 rescue: inactive; PrPC TRFRET: inactive

How did O=C1CCCN1CN(C(=O)c1ccc(-c2ccccc2)cc1)c1nccs1 do in these assays?
PriA SSB inh: inactive

What do the screens show for `O=C(NC1C=CS(=O)(=O)C1)C12CC3CC(CC(C3)C1)C2` (stereo unspecified)?
PriA SSB inh: inactive

How did CCOc1cc(C(=O)NN=Cc2cn(-c3ccccc3)nc2-c2cc3ccccc3o2)cc(OCC)c1OCC do in these assays?
PriA SSB inh: inactive

How did O=C(CCc1ccccc1)NC1C=CS(=O)(=O)C1 (stereo unspecified) do in these assays?
PriA SSB inh: inactive

How did CCc1ccc(/C=C2/SC(=S)N(CCC(=O)NCCCN3CCOCC3)C2=O)cc1 do in these assays?
PriA SSB inh: inactive; RecA splice inh: inactive; PrP 5UTR inh: inactive; BJeLR viability: 106; PfHsp40 rescue: inactive; PrPC TRFRET: inactive

Results for CC(=O)NC(c1ccco1)c1ccc2cccnc2c1O (stereo unspecified) ?
PriA SSB inh: inactive; RecA splice inh: inactive; PrP 5UTR inh: inactive; BJeLR viability: inactive; PfHsp40 rescue: inactive

Results for CC(Oc1ccccc1F)C(=O)Nc1ccc(-c2cn3ccsc3n2)cc1 (stereo unspecified) ?
PriA SSB inh: inactive

What do the screens show for `CCCCC#Cc1ccccc1COC[B-](F)(F)F`?
PrPC TRFRET: 29

Results for Cc1c(C(=O)N(Cc2ccc(Cl)cc2)C2CCS(=O)(=O)C2)oc2ccccc12 (stereo unspecified) ?
PriA SSB inh: inactive; RecA splice inh: inactive; PrP 5UTR inh: inactive; BJeLR viability: inactive; PfHsp40 rescue: inactive; PrPC TRFRET: inactive

What do the screens show for `O=C(CCl)Nc1cc(SCC(O)CO)cc([N+](=O)[O-])c1` (stereo unspecified)?
PriA SSB inh: inactive; RecA splice inh: inactive; PrP 5UTR inh: inactive; BJeLR viability: 81; PfHsp40 rescue: inactive; PrPC TRFRET: inactive

Results for Cc1cc(F)ccc1S(=O)(=O)NCC(c1cccs1)N1CCc2ccccc2C1 (stereo unspecified) ?
PriA SSB inh: inactive

What do the screens show for `Cn1ccnc1SCC1CCN(S(=O)(=O)c2ccc3c(c2)CCCC3)CC1`?
PriA SSB inh: 63

How did CCc1ccc(Nc2n[n+](-c3ccccc3)c(-c3ccc(C(=O)O)cc3)s2)cc1 do in these assays?
PriA SSB inh: inactive; RecA splice inh: inactive; PrP 5UTR inh: inactive; BJeLR viability: inactive; PfHsp40 rescue: inactive; PrPC TRFRET: inactive

How did CC(C)n1c(O)c(C2c3cc(Cl)ccc3Oc3[nH]c(=O)n(C(C)C)c(=O)c32)c(=O)[nH]c1=O (stereo unspecified) do in these assays?
PriA SSB inh: inactive; RecA splice inh: inactive; PrP 5UTR inh: inactive; BJeLR viability: inactive; PfHsp40 rescue: 281

What do the screens show for `c1ccc(C2=Nc3c(ccc4ccccc34)C(c3ccncc3)=NN2)cc1`?
PriA SSB inh: 47; RecA splice inh: inactive; PrP 5UTR inh: inactive; PfHsp40 rescue: inactive; PrPC TRFRET: inactive

How did N[C@@H](Cc1c[nH]c2ccccc12)C(=O)O do in these assays?
RecA splice inh: inactive; BJeLR viability: inactive

Results for CCCCn1c(N)c(C(=O)NCc2cccs2)c2nc3ccccc3nc21 ?
PriA SSB inh: inactive; RecA splice inh: 75.5; PrP 5UTR inh: inactive; BJeLR viability: inactive; PfHsp40 rescue: inactive; PrPC TRFRET: inactive

What do the screens show for `O=C(NCCn1cc(SCC(=O)N2CCCCCC2)c2ccccc21)c1ccc([N+](=O)[O-])cc1`?
PriA SSB inh: inactive

How did CCOC(=O)Nc1ccc2c(c1)C(=NO)c1ccccc1-2 do in these assays?
PriA SSB inh: inactive; PrP 5UTR inh: inactive; PfHsp40 rescue: 207; PrPC TRFRET: inactive

Results for O=C(N/N=C/c1c(O)n(Cc2ccc(F)cc2)c(=O)[nH]c1=O)c1ccccc1O ?
RecA splice inh: 32; PrP 5UTR inh: inactive; BJeLR viability: inactive; PfHsp40 rescue: 55; PrPC TRFRET: inactive

Results for COCCN1CCCc2ccc(NS(=O)(=O)c3ccc(OC)cc3)cc21 ?
PriA SSB inh: inactive

Compound activity from PubChem BioAssay.
